Data from PubChem BioAssay (NCATS).
Records with an inconclusive call do not appear. Where a call stands in place of a potency, no number is given. Calls of active or inactive are those of the source. Calls follow the shape of the dose curve; as a rule, active = well fitted inhibition curve with a large enough effect; inconclusive = small, poorly fitted or top-dose-only effect; inactive = flat fitted curve, though single readings scatter. Where a SMILES comes first, the peptide text is derived from it. [ ]: non-standard residue; d: D form. Ala(indol-2-yl) = N[C@@H](Cc1cc2ccccc2[nH]1)C(=O)O; Aib = CC(C)(N)C(=O)O

These molecules were tested against Phospholipid hydroperoxide glutathione peroxidase GPX4 (Homo sapiens) (UniProt P36969) (assay: Primary qHTS Assay for Inhibitors of Recombinant Selenoprotein Glutathione Peroxidase 4 (GPX4) (AID 1845192; also: nearly all actives have a fitted effect of over 65% in size)). Conditions: recombinant GPX4, GR-coupled NADPH fluorescence, 15 min; series mostly up to 50 µM.
Phospholipid hydroperoxide glutathione peroxidase GPX4 (Homo sapiens), sequence (P36969 whole entry, looked up): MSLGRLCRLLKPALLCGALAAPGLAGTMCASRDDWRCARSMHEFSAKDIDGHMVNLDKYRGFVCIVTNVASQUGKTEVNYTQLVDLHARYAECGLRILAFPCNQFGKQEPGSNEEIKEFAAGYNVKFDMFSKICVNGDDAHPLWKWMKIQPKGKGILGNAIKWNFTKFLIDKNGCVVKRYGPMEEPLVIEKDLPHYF
In short: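 NADPH consumption, followed by fluorescence at 340/450 nm between 0 and 15 min, reports GPX4 activity via coupled glutathione reductase (100 nM). Enzyme 200 nM was pre-exposed to compound 30 min; 0.5 mM cumene hydroperoxide and 1 mM GSH served as substrates.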
In the case of CCC(C)/C=C(C)/C=C/C1=CC2=C(Cl)C(=O)C(C)(OC(C)=O)C(=O)C2=CO1 (stereo not drawn), the Potency is reported as “inactive”. In the case of COC1CC(O[C@H]2CC[C@]3(C)C4CC[C@]5(C)[C@@H](C6=CC(=O)OC6)[C@@H](OC(C)=O)C[C@]5(O)C4CC[C@@H]3C2)OC(C)C1O (stereo partly drawn), the Potency is reported as “inactive”. For C[C@H]1O[C@@H](O[C@H]2CC[C@]3(C=O)C4CC[C@]5(C)[C@@H](C6=CC(=O)OC6)CC[C@]5(O)[C@@H]4CC[C@]3(O)C2)C[C@@H](O)[C@@H]1O (stereo partly drawn), the Potency was “inactive”. In the case of C=C1[C@@H](C)[C@H]2[C@H](Cc3ccccc3)NC(=O)[C@]23OC(=O)/C=C/C(=O)CCC[C@@H](C)C/C=C/[C@H]3[C@@H]1O, the Potency is reported as “inactive”. In the case of COC1CC(O[C@H]2CC[C@@]3(C)C(CCC4C3CC[C@]3(C)[C@@H](C5=CC(=O)OC5)CC[C@]43O)C2)OC(C)C1O (stereo partly drawn), the Potency is reported as “inactive”. CC(C)(C)[C@]1(O)C[C@@H]2OC(=O)C[C@@]23C(=O)O[C@@H]2OC(=O)[C@@H](O)[C@]213 was tested, and the Potency was “inactive”. C[C@H]1C/C=C/[C@H]2[C@@H]3O[C@]3(C)[C@@H](C)[C@H]3[C@H](Cc4ccccc4)NC(=O)[C@]32OC(=O)O/C=C/[C@@](C)(O)C1=O was tested, and the Potency was “inactive”. CNC(=O)c1cc(C#N)cc(C)c1NC(=O)c1cc(Br)nn1-c1ncccc1Cl was tested, and the Potency was “inactive”. For COC1CC(O[C@H]2CC[C@]3(C=O)C4CC[C@]5(C)[C@@H](C6=CC(=O)OC6)CC[C@]5(O)[C@@H]4CC[C@@H]3C2)OC(C)C1O[C@@H]1O[C@H](CO)[C@@H](O[C@@H]2O[C@H](CO)[C@@H](O)[C@H](O)[C@H]2O)[C@H](O)[C@H]1O (stereo partly drawn), the Potency was “inactive”. With CC[C@@H]1C[C@H]2CC[C@H](O2)[C@H](C)C(=O)O[C@@H](C)C[C@@H]2CC[C@@H](O2)[C@@H](C)C(=O)O[C@H](CC)C[C@H]2CC[C@H](O2)[C@H](C)C(=O)O[C@@H](C)C[C@@H]2CC[C@@H](O2)[C@@H](C)C(=O)O1 the Potency was “inactive”. For CO[C@@H]1C[C@H](O[C@H]2CC[C@@]3(C)C(CCC4C3CC[C@]3(C)[C@@H](C5=CC(=O)OC5)[C@@H](OC(C)=O)CC43O)C2)O[C@H](C)[C@@H]1O[C@H]1O[C@H](CO[C@@H]2O[C@H](CO)[C@@H](O)[C@H](O)[C@H]2O)[C@@H](O)[C@H](O)[C@H]1O (stereo partly drawn), the Potency was “inactive”. For CC(=O)O[C@@H]1[C@@H](O)[C@H]2O[C@@H]3C=C(C)[C@@H](O)C[C@]3(CO)[C@]1(C)[C@]21CO1, the Potency was “inactive”. For CO[C@H]1C[C@H](O[C@H]2CC[C@@]3(C)C(=CCC4C3CC[C@]3(C)[C@@H](C5=CC(=O)OC5)CC[C@]43O)C2)O[C@@H](C)[C@@H]1O[C@@H]1O[C@H](CO[C@@H]2O[C@H](CO)[C@@H](O)[C@H](O)[C@H]2O)[C@@H](O)[C@H](O)[C@H]1O (stereo partly drawn), the Potency was “inactive”. For c1cncc(OC[C@@H]2CCN2)c1, the Potency was “inactive”. For CC(=O)OC[C@]12C[C@H](OC(=O)CC(C)C)C(C)=C[C@H]1O[C@@H]1[C@H](O)C[C@@]2(C)[C@]12CO2, the Potency was “inactive”. CNc1ccc2oc(C[C@H]3O[C@@]4(CC[C@H]3C)O[C@H](C(C)C(=O)c3ccc[nH]3)[C@H](C)C[C@H]4C)nc2c1C(=O)O (stereo partly drawn) was tested, and the Potency was “inactive”. For C[N@@+]1(CC2CC2)CC[C@]23c4c5ccc(O)c4O[C@H]2C(=O)CC[C@@]3(O)[C@H]1C5, the Potency was “inactive”. For COc1ccc2c3c([nH]c2c1)C(C=C(C)C)N1C(=O)C2CCCN2C(=O)C1C3 (stereo not drawn), the Potency was “inactive”. CC(=O)OC[C@]12C[C@H](OC(=O)CC(C)C)C(C)=C[C@H]1O[C@@H]1[C@H](O)[C@@H](O)[C@@]2(C)[C@]12CO2 was tested, and the Potency was “inactive”. CC(C)(NC(=O)[C@@H](N)Cc1ccc(O)cc1)C(=O)N[C@@H](Cc1cc2ccccc2[nH]1)C(=O)N[C@@H](Cc1ccccc1)C(=O)O (H-Y[Aib][Ala(indol-2-yl)]F-OH) was tested, and the activity change, negative = inhibition was -0.548% [at 9.73 µM] (inactive). C[C@]12CC[C@H](O)C[C@H]1CC[C@@H]1[C@@H]2[C@H](O)C(=O)[C@]2(C)[C@@H](c3ccc(=O)oc3)CC[C@]12O was tested, and the Potency was “inactive”. CC[C@H]1C2CC3[C@@H]4N(C)c5ccccc5[C@]45C[C@@H]([C@H]2[C@H]5O)N3[C@@H]1O was tested, and the Potency was “inactive”. With O=C(CC1NCCC[C@H]1O)Cn1cnc2cc(Br)c(Cl)cc2c1=O (stereo partly drawn) the Potency was “inactive”. In the case of CC1=C[C@H]2O[C@@H]3C[C@H]4OC(=O)/C=C/C=C/C(=O)OCC/C(C)=C/C(=O)OC[C@@]2(CC1)[C@]4(C)[C@]31CO1, the Potency is reported as “inactive”. C=C(CO)C(=O)O[C@H]1CC(=C)[C@@H]2C[C@H](O)C(=C)[C@@H]2[C@H]2OC(=O)C(=C)[C@@H]21 was tested, and the Potency was “inactive”. For CC1CCCC(=O)CCC/C=C/c2cc(O)cc(O)c2C(=O)O1 (stereo not drawn), the Potency was “inactive”. For CC[C@@]1(O)C(=O)OCc2c1cc1n(c2=O)Cc2cc3c(OC)cccc3nc2-1, the Potency was “inactive”. In the case of CC(=O)OC[C@]12C[C@H](O)C(C)=C[C@H]1O[C@@H]1[C@H](O)[C@@H](O)[C@@]2(C)[C@]12CO2, the Potency is reported as “inactive”. CC(=O)OC[C@]12C[C@H](O)C(C)=C[C@H]1O[C@@H]1[C@H](O)[C@@H](OC(C)=O)[C@@]2(C)[C@]12CO2 was tested, and the Potency was “inactive”. CO[C@H]1[C@H](O)[C@H](O[C@H]2CC[C@]3(C=O)C4CC[C@]5(C)[C@H](C6=CC(=O)OC6)CC[C@]5(O)C4CC[C@@H]3C2)O[C@@H](C)[C@@H]1O (stereo partly drawn) was tested, and the Potency was “inactive”. For C[C@H]1O[C@@H](n2cnc3c(N)ncnc32)C[C@@H]1O, the Potency was “inactive”. For CO[C@H]1[C@@H](O)[C@@H](C)O[C@@H](O[C@@H]2C=C3C(OC(C)=O)CC4(O)C(CC[C@]5(C)[C@@H](C6=CC(=O)OC6)CC[C@]45O)[C@@]3(C)CC2)[C@@H]1O (stereo partly drawn), the Potency was “inactive”. In the case of CN(C)c1cc2c(cc1Sc1nc3c(N)nccc3n1CCNCC(C)(C)C)OCO2, the Potency is reported as “inactive”.
